Hits are enriched below; roughly 6.3% of the tested compounds scored in any of these assays.
TIM10 inh: inhibits growth of TIM10 yeast strain. S. cerevisiae TIM10 strain growth, BacTiter-Glo luminescence, 24 h. inhibition, % at 10 µM. actives 1.4% (n = 330,000). AID 463195;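 active = inhibition of 40% or more at the single tested concentration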;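 also: wild-type TIM10 isogenic control strain grown at permissive 25 °C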
tim23-1 inh: tim23-1 yeast growth inhibition; actives 1.3% (n = 330,000); S. cerevisiae tim23-1 growth, BacTiter-Glo luminescence, 24 h; inhibition, % at 20 µM;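 active = growth inhibition of the mutant yeast at or above 50%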;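 also: temperature-sensitive mutant grown at 25 °C; plate controls were DMSO-treated mutant yeast for no effect and medium wells lacking yeast for full effect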
tim10-1 inh: inhibits growth of tim10-1 mutant yeast; AID 463190; inhibition, % at 20 µM; actives 2.2% (n = 330,000); S. cerevisiae tim10-1 ts strain growth, BacTiter-Glo, 24 h;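 active = inhibition of at least 40%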;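 also: mutant grown at 25 °C; 0% = DMSO wells with yeast and 100% = wells holding no yeast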
Mdm2 MdmX PPI: human Mdm2/MdmX binding inhibition. SaOS-2 split-luciferase Mdm2/MdmX complementation, luminescence. inhibition, % at 8 µM. AID 485346. actives 3% (n = 330,000). O15151+Q00987;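 active = inhibition of at least 50% at 8 µM in the primary screen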
Target sequence (O15151 whole entry, looked up): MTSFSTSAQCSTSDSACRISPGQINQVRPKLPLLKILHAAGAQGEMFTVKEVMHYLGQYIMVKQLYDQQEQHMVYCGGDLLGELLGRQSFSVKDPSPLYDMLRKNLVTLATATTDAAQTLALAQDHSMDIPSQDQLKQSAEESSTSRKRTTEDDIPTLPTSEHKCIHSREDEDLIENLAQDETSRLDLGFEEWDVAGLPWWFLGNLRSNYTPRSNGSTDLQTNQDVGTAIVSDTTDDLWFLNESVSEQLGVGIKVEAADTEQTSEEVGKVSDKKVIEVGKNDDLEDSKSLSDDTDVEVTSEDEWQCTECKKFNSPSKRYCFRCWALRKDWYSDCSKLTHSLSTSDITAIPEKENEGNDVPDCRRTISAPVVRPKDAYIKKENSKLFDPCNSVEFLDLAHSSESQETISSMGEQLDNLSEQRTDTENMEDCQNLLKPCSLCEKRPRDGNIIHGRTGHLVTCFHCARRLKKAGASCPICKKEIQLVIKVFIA
Target sequence (Q00987 whole entry, looked up): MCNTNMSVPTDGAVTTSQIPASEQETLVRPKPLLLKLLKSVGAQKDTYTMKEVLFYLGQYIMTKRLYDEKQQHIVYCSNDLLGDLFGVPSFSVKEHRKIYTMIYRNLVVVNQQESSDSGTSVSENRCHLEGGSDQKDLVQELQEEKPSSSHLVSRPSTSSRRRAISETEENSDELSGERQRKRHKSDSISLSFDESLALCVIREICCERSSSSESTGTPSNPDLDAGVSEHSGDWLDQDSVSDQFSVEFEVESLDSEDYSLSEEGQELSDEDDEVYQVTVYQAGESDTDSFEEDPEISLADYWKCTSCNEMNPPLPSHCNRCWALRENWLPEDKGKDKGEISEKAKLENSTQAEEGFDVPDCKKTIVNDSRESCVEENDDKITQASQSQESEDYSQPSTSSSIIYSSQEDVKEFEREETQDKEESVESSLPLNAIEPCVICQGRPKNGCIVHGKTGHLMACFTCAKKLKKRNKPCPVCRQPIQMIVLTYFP
MPTP inh: permeability transition pore inhibition. AID 602449. inhibition, % at 10 µM. actives 1.4% (n = 360,000). isolated mouse mitochondria, Ca2+ swelling absorbance, 30 min;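 active = inhibition of 50% or more, scaled per plate between neutral and stimulator controls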;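 also: 0% = DMSO wells given calcium and 100% = 1 mM EGTA wells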
Rh123 counter: mitochondrial membrane potential, counter-screen | shares compounds with MPTP inh | isolated mitochondria, Rhodamine 123 fluorescence | inhibition, % at 10 µM | actives 78% (n = 5,000); in the data active = inhibition above about 22%;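 also: 0% = DMSO vehicle and 100% = positive control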
MPTP abs DR: MPTP inhibition, dose response swelling confirmation | shares compounds with MPTP inh | isolated mitochondria swelling, absorbance | IC50, µM | actives 58% (n = 780) | AID 651561; in the data active = IC50 below about 20 µM
MPTP counter DR: counter-screen for mitochondrial permeability transition pore inhibitors, dose response; shares compounds with MPTP inh; isolated mitochondria counterscreen, fluorescence read-out; IC50, µM; actives 49% (n = 780); in the data active = IC50 below about 80 µM
An asterisk follows results filed as active; i = inactive; . = no result given.

SMILES | TIM10 inh | tim23-1 inh | tim10-1 inh | Mdm2 MdmX PPI | MPTP inh | Rh123 counter | others
O=C1NC(=S)SC1=Cc1ccccc1Cl | . | . | . | . | 89.5* | 91.4*
COc1ccc(CN2C[C@@H](CO)O[C@@H](n3cnc4c(NCCO)ncnc43)C2)cc1 | . | . | . | . | -1.3 | .
CCOC(=O)C1(CCOC)CCCCC1=O (configuration not stated) | . | . | . | . | 1.3 | .
COc1ccc(NC(=O)C2Cc3c(-c4ccccc4)ccnc3O2)cc1OC (configuration not stated) | . | . | . | . | 59.4* | 84.7*
CCOC(=O)N1CCC(N(CCOC)C(=O)Nc2ccc(Cl)cc2)CC1 | -5.4 | 5.1 | -20.3 | -0.6 | 63.6* | 77.0*
CN(Cc1ccccc1)CC(O)COc1ccc(CNCc2ccc(Cl)s2)cc1 (configuration not stated) | -18.0 | -37.6 | -20.6 | 24.7 | 91.3* | -6.0 | MPTP abs DR=7.97*;MPTP counter DR=35.9*
CC(C)Cn1nc(NS(=O)(=O)c2ccccc2)c2cc3ccccc3nc21 | 11.7 | 18.8 | 9.0 | -5.2 | 2.5 | .
CCOC(=O)N1CCN(C(=O)c2ccc3c(=O)n(-c4ccc(OC)cc4OC)c(=S)[nH]c3c2)CC1 | -2.8 | 5.7 | 10.5 | 10.4 | -2.9 | .
O=[N+]([O-])c1ccc(O)c(Nc2ncnc3ccc(Br)cc23)c1 | -12.7 | -21.9 | -51.2 | 34.7 | 102.5* | 85.1*
CC(=O)Nc1cccc(-c2ccnc3c2CC(C)(C(=O)Nc2ccc(Cl)cc2)O3)c1 (configuration not stated) | . | . | . | . | 0.7 | .
Cc1ccc(N/N=C(\C#N)C(N)=S)c(C)c1 | . | . | . | . | 89.9* | 83.1*
CN(C)CCNC(=O)c1cc2c(s1)-c1ccccc1OC2 | 13.7 | 21.3 | 16.9 | -4.3 | 60.2* | -6.3 | MPTP abs DR=14.2*;MPTP counter DR=>80
O=C1c2cccc3cccc(c23)C(=O)N1CC1CCN(CC(O)COCc2ccc3c(c2)OCO3)CC1 (configuration not stated) | 22.0 | 8.2 | 13.2 | 24.9 | 55.6* | 4.9 | MPTP abs DR=9.6*;MPTP counter DR=26.4*
CCN(CC)C(=O)[C@H]1C[C@H](CC(=O)NCc2ccco2)C(=O)N2CCc3c([nH]c4ccc(Cl)cc34)[C@]12C | 1.0 | 27.5 | 15.6 | 33.5 | 4.7 | .
O=C(Nc1cccs1)Nc1ccc(Br)cc1F | -4.1 | -10.8 | -50.8 | -42.4 | 82.5* | 80.4*
COc1cccc(C(C)(O)c2nc(-c3cc4ccccc4o3)cs2)c1 (configuration not stated) | . | . | . | . | 88.4* | 96.0*
CCSc1nsc(NC(=O)Nc2ccccc2F)n1 | -4.4 | 26.0 | 19.4 | -49.5 | 66.4* | 87.3*
Cc1cccc(N=C2NC(=O)/C(=C/C=C/c3ccco3)S2)c1 | . | . | . | . | 8.5 | .
CN(C)/C=C1/Sc2ccccc2C1=O | -0.9 | 11.7 | 7.1 | -2.1 | -1.1 | .
Cc1cc(C(=O)c2ccccc2)cc(C)c1O | . | . | . | . | -1.3 | .
COc1cc(C[C@@H]2C(=O)OC[C@H]2Cc2ccc(OC)c(OC)c2)ccc1O | 6.5 | 13.3 | 8.0 | 6.3 | 92.5* | 80.4*
CCc1nc2ccc(C(=O)Nc3ccc(OC)c(OC)c3)cn2c1N(C)CCC(C)C | . | . | . | . | -0.5 | .
Cc1c(C(c2cccc([N+](=O)[O-])c2O)c2c(C)n(C)n(-c3ccccc3)c2=O)c(=O)n(-c2ccccc2)n1C | 13.9 | -1.5 | 5.5 | 30.8 | -4.5 | .
CCCCNS(=O)(=O)c1ccc2nc(SCC(=O)Nc3sccc3C#N)[nH]c2c1 | -5.2 | -3.5 | 11.4 | 37.2 | 79.4* | -3.6 | MPTP abs DR=11.2*;MPTP counter DR=<2.5*
COc1ccc(C(CCN(Cc2ccc(OC)c(OC)c2)C(C)=O)c2ccccc2)cc1 (configuration not stated) | 24.4 | -4.7 | 21.6 | 18.1 | 2.6 | .
SMILES | TIM10 inh | tim23-1 inh | tim10-1 inh | Mdm2 MdmX PPI | MPTP inh | Rh123 counter | others
CCN(CC)c1ccc(C=C2SC(=S)NC2=O)cc1 | . | . | . | . | 63.6* | 78.4*
OC[C@H]1O[C@@H](c2nc(-c3ccc(Br)cc3)no2)C[C@@H]1O | . | . | . | . | -0.6 | .
FC(F)(F)c1cnc(N2CCCN(C(=S)Nc3ccccc3)CC2)c(Cl)c1 | 24.9 | 32.7 | 29.6 | 10.6 | 70.0* | 50.5*
Cc1ccc(S(=O)(=O)N2CCN(CC(O)COc3ccccc3)CC2)cc1 (configuration not stated) | 5.7 | 21.5 | 10.0 | 3.1 | 1.2 | .
COCCNC(=O)C1(C)CCN(C(=O)c2nc(C)oc2C)C1 (configuration not stated) | . | . | . | . | -2.5 | .
COc1ccc([C@H]2CC(=O)C=C(c3ccc(CNC(=O)OC(C)(C)C)cc3)C2)cc1 | 17.9 | 29.5 | 20.3 | 4.4 | 70.9* | 80.4*
O=C(Nc1cccc(Cl)c1)N(CCCN1CCOCC1)Cc1ccccc1F | -11.7 | 6.7 | 7.1 | 22.3 | 95.2* | 95.2*
CN(c1ccccc1)S(=O)(=O)c1ccc(NC(=O)c2ccc(F)cc2)cc1 | 14.2 | 32.7 | -3.3 | 16.4 | 58.3* | 60.6*
COc1ccc(-c2cc3ccccc3c(=O)o2)cc1 | . | . | . | . | 1.0 | .
CCOC(=O)CC1(C)c2nc(NC(C)=O)sc2Cc2sc(NC(C)=O)nc21 | . | . | . | . | 1.3 | .
CCOC(=O)c1ccc(NC(=O)Nc2ccc(OC)c(OC)c2)cc1 | 9.1 | 3.4 | 21.0 | 12.0 | 64.6* | 69.0*
COC(=O)c1c(C)oc2ccc(NS(=O)(=O)c3cccs3)cc12 | 20.3 | 22.6 | 30.3 | -3.8 | 92.5* | 57.3*
O=C1c2ccc(Oc3ccc([N+](=O)[O-])cc3)cc2C(=O)N1c1ccncc1 | -4.6 | 3.2 | 13.1 | 3.3 | 87.2* | 79.0*
C[C@@H](NC(=O)[C@@H]1CCCN1C(=O)OC(C)(C)C)c1ccccc1 | . | . | . | . | 0.9 | .
O=C(/C=C/[C@H]1O[C@@H](n2ccc(=O)[nH]c2=O)[C@H](O)[C@@H]1O)NCCN1CCCCC1 | . | . | . | . | -0.7 | .
COC(=O)c1c(NC(=O)c2ccccc2)sc2c1CC(C)(C)NC2(C)C | -2.2 | 21.6 | 31.3 | 42.1 | 73.0* | -5.1 | MPTP abs DR=18.4*;MPTP counter DR=>80
CN1CCN(NC(=O)c2cc(-c3ccc(Br)s3)nc3ccccc23)CC1 | 4.0 | 30.2 | 32.1 | 27.5 | 82.1* | -17.4 | MPTP abs DR=15.1*;MPTP counter DR=>80
Cc1cccc(C)c1OCC(=O)Nc1cccc(S(=O)(=O)N2CCCC2)c1 | 28.5 | 39.3 | 38.7 | 2.4 | -1.4 | .
CCCCNc1nc2ccccc2nc1NS(=O)(=O)c1ccc(F)cc1 | 18.3 | 47.9 | 21.3 | -5.9 | 2.3 | .
CCC(C(=O)OCC(=O)Nc1ccc(SC(F)F)cc1)c1ccccc1 (configuration not stated) | . | . | . | . | 77.7* | 87.6*
Cc1ccc(-c2noc(CCC(=O)NCC3CCN(Cc4cccc(C)c4)CC3)n2)cc1 | 7.5 | 10.5 | 5.2 | 24.3 | 66.7* | 7.2 | MPTP abs DR=8.81*;MPTP counter DR=23.7*
CCN(CC)S(=O)(=O)c1cc(C)ccc1NC(=S)Nc1cccnc1 | -8.3 | 8.8 | 10.1 | 31.6 | 52.6* | 88.3*

Screening data as filed in PubChem BioAssay.
